Values without a mark were called inactive. Results filed as inconclusive are left out. Active and inactive are the calls of the source. Unless noted, calls follow the shape of the full dose curve.

Experiment [1] is described as follows: Nuclear factor erythroid 2-related factor 2/antioxidant responsive element (Nrf2/ARE) small molecule agonists: qHTS cell viability counter screen in human keratinocytes (AID 1919968; active = well fitted curve in the direction sought with a large enough effect in the repeat runs; an effect the other way counts as inactive or inconclusive; also: nearly all actives have a fitted effect of over 55% in size; also: potency is read from the fitted curve at half-maximal effect). A digest of the protocol: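 Measured as CellTiter-Fluor fluorescence, this readout tracks cytotoxicity in the same wells as the ARE-luciferase screen. HaCaT reporter cells (1,500/well) received compounds after a 5 h pre-incubation and were exposed for 23 h.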
(In general: Quantitative high-throughput screening tests each substance at several concentrations.)

The target of experiment [2] is Gonadotropin-releasing hormone receptor (Homo sapiens) (UniProt P30968). Description: Human gonadotropin-releasing hormone receptor (GnRHR) small molecule agonists, calcium flux assay in GnRHR-HEK293 cells (AID 1920063). Also: nearly all actives have a fitted effect of over 35% in size. A digest of the protocol:
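Fluorescence kinetics (480 nm excitation, 540 nm emission; 3 min, 1 s steps) report calcium mobilisation in human GnRHR-HEK293 cells in agonist mode. Dye incubation: 1 h, 37 C.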

In experiment [3] the target is KiSS-1 receptor (Homo sapiens) (UniProt Q969F8). As to the kind of experiment: Human kisspeptin (KISS1R) small molecule agonists, calcium flux assay in KISS1R-HEK293 cells (AID 1920064; active = well fitted curve in the direction sought with a large enough effect in the repeat runs; an effect the other way counts as inactive or inconclusive). A digest of the protocol: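 Measures KISS1R agonism through calcium-sensitive dye fluorescence in stably transfected HEK293 cells, read for 3 min after pin-tool compound delivery; 15-point titrations in triplicate.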

Experiment [4] in a line: G protein-coupled receptor (GPCR) small molecule agonists, calcium flux assay: HEK293 wild type cell line counter screen (AID 1920065). A digest of the protocol:
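Readout: fluorescence at 480 nm excitation/540 nm emission, sampled at 1 s intervals for 3 min. Cells had been cultured 18 h, then dye-loaded 1 h at 37 C before compound or ATP addition.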
Background: A change in cytosolic calcium serves as a functional read-out for many receptors and channels.

Experiment [5] in a line: p53 small molecule agonists, cell-based qHTS assay with human liver microsomes (AID 1963577).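 Also: p53 response element beta-lactamase reporter cells with liver microsomes plus NADPH.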 A digest of the protocol: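 HLM-supplemented p53RE-bla reporter assay: 16 h compound exposure at 37 C, microsomes and NADPH each 0.5 mg/mL final, read by fluorescence intensity.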
The nature of experiment [6]: p53 small molecule agonists, cell-based qHTS assay with rat liver microsomes (AID 1963578). A digest of the protocol:
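Quantitative HTS of the Tox21 10K library: p53RE-bla cells, rat liver microsomes plus NADPH at 0.5 mg/mL final each, 16 h at 37 C, beta-lactamase fluorescence detection.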

A short description of experiment [7]: p53 small molecule agonists, cell-based qHTS assay with human liver microsomes: qHTS cell viability counter screen (AID 1963579). Also: nearly all actives have a fitted effect of over 45% in size. A digest of the protocol:
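Viability of p53RE-bla cells is measured as CellTiter-Glo luminescence following a 16 h, 37 C incubation with compound, liver microsomes from human donors and NADPH.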

A short description of experiment [8]: p53 small molecule agonists, cell-based qHTS assay with rat liver microsomes: qHTS cell viability counter screen (AID 1963580). Also: nearly all actives have a fitted effect of over 45% in size. A digest of the protocol:
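HCT-116 p53RE-bla, 4,000 cells/well, 5 h pre-incubation; cpd + rat liver microsomes 0.5 mg/mL + NADPH 0.5 mg/mL (final); 16 h, 37 C; CellTiter-Glo, 30 min RT; luminescence.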

The nature of experiment [9]: p53 small molecule agonists, cell-based qHTS assay: qHTS cell viability counter screen (AID 1963581). Also: nearly all actives have a fitted effect of over 45% in size. A digest of the protocol: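 In the same plates used for the p53 bla reporter, HCT-116 cells given compounds for 16 h at 37 C received CellTiter-Glo; luminescence was recorded 30 min later at room temperature.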
The target of experiment [10] is 5-hydroxytryptamine receptor 2A (Homo sapiens) (UniProt P28223). As to the kind of experiment: 5-hydroxytryptamine receptor 2A (HTR2A) small molecule antagonists, cell-based qHTS assay (AID 1963586). Also: nearly all actives have a fitted effect of over 45% in size. A digest of the protocol:
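Antagonist-mode intracellular calcium assay: DOI (4 nM) added after 5 min compound pre-incubation at room temperature to dye-loaded HTR2A-CHO cells. Fluorescence followed for 3 min, sampled every second.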

For experiment [11] the target is unchanged. Description: 5-hydroxytryptamine receptor 2A (HTR2A) small molecule agonists, cell-based qHTS assay (AID 1963587). Also: nearly all actives have a fitted effect of over 30% in size. A digest of the protocol:
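Kinetic calcium-flux fluorescence (2 min, 1 sec intervals) after compound addition in agonist mode. HTR2A-CHO cells were cultured 18 h, then dye-loaded 1 h at 37 C.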

Experiment [12] deals with Muscarinic acetylcholine receptor M1 (Homo sapiens) (UniProt P11229). Description: Cholinergic receptor muscarinic 1 (CHRM1) small molecule antagonists, cell-based qHTS assay (AID 1963588). Also: nearly all actives have a fitted effect of over 40% in size. Also: potency is read from the fitted curve at half-maximal effect. A digest of the protocol: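 CHRM1-CHO calcium-flux assay, antagonist mode. Cells were seeded 18 h, dye-loaded 1 h at 37 C and given compound for 5 min at RT, then acetylcholine was added at 50nM. FDSS fluorescence was read 3 min; 15 concentrations, three runs.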

Experiment [13] shares this target. As to the kind of experiment: Cholinergic receptor muscarinic 1 (CHRM1) small molecule agonists, cell-based qHTS assay (AID 1963589). Also: nearly all actives have a fitted effect of over 35% in size. A digest of the protocol:
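Each compound was tested at 15 concentrations across three independent runs on dye-loaded CHO cells stably expressing human CHRM1, reading intracellular calcium fluorescence kinetically at 1 sec intervals.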

The target in experiment [14] is Beta-2 adrenergic receptor (Homo sapiens) (UniProt P07550). As to the kind of experiment: Adrenergic beta2 receptor (ADRB2) small molecule antagonists, cell-based qHTS assay (AID 1963592). Also: nearly all actives have a fitted effect of over 50% in size. Also: potency is read from the fitted curve at half-maximal effect. A digest of the protocol: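 Cells (CHO, stable ADRB2 overexpression) incubated 18-20hr at 37C; compounds added from DMSO; agonist mix (1nM isoproterenol, 100uM IBMX, 25uM Ro-20-1724) added; 0.5hr RT; d2-cAMP and anti-cAMP-cryptate added; 1hr RT; 665/615 nm read.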

Experiment [15] concerns the target D(2) dopamine receptor (Homo sapiens) (UniProt P14416). Description: Dopamine D2 receptor (DRD2) small molecule agonists, cell-based qHTS assay (AID 1963594). Also: nearly all actives have a fitted effect of over 35% in size. Also: potency is read from the fitted curve at half-maximal effect. A digest of the protocol:
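cAMP accumulation in DRD2-HEK293 cells measured by HTRF after 1 h detection; compounds added 10 min before NKH477 (200nM […]) forskolin-analogue stimulation, 30 min at room temperature, with Ro20-1724 present at 0.1 mM final.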

The target is the same in experiment [16]. As to the kind of experiment: Dopamine D2 receptor (DRD2) small molecule antagonists, cell-based qHTS assay (AID 1963595; active = well fitted inhibition curve with a large enough effect in the signal ratio in the repeat runs, with a control signal flat; the % refers to the signal ratio). A digest of the protocol: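 Human DRD2 antagonist qHTS measuring cAMP by HTRF. The cells are exposed to compound for 10 min, then to NKH477 (200 nM) and quinpirole (12 nM) for 30 min at RT, with Ro20-1724 (0.1 mM) present throughout.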

Experiment [17] can be described thus: p53 small molecule agonists, cell-based qHTS assay (AID 1963582; active = well fitted activation curve with a large enough effect in the signal ratio in the repeat runs, not every such curve was filed as active; the % refers to the signal ratio). A digest of the protocol:
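Compounds are pin-transferred in DMSO onto p53RE-bla cells and incubated 16 h at 37 C. The B/G FRET beta-lactamase substrate is then applied for 2 h at RT and fluorescence recorded.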

A short description of experiment [18]: cAMP Responsive Elements (CRE) small molecule agonists, cell-based qHTS assay (AID 1963590). A digest of the protocol: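 Cell line: CRE-bla HEK 293T; medium DMEM/10% dialyzed FBS/0.1 mM NEAA/1 mM pyruvate/25 mM HEPES; 3 h compound exposure; beta-lactamase FRET readout after 2 h substrate loading at RT.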
Experiment [19] is described as follows: cAMP Responsive Elements (CRE) small molecule antagonists, cell-based qHTS assay (AID 1963591; active = well fitted inhibition curve with a large enough effect in the signal ratio in the repeat runs, not every such curve was filed as active; the % refers to the signal ratio). A digest of the protocol:
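Inhibition of NKH477-driven (0.25 uM final) CRE-beta-lactamase signal in HEK293T cells, 3 h compound exposure at 37 °C, detected by FRET substrate fluorescence.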

Experiment [20] concerns the target Beta-2 adrenergic receptor (Homo sapiens) (UniProt P07550). As to the kind of experiment: Adrenergic beta2 receptor (ADRB2) small molecule agonists, cell-based qHTS assay (AID 1963593).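 Also: CHO cells stably overexpressing human ADRB2.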 A digest of the protocol: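 CHO cells stably over-expressing ADRB2 were plated overnight at 37C, then dosed with compounds plus a stimulation mix containing 100uM IBMX and 25uM Ro-20-1724 for 0.5hr at room temperature. cAMP was measured by HTRF competition, 1hr.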

Sequence of D(2) dopamine receptor (Homo sapiens) (P14416 whole entry, looked up): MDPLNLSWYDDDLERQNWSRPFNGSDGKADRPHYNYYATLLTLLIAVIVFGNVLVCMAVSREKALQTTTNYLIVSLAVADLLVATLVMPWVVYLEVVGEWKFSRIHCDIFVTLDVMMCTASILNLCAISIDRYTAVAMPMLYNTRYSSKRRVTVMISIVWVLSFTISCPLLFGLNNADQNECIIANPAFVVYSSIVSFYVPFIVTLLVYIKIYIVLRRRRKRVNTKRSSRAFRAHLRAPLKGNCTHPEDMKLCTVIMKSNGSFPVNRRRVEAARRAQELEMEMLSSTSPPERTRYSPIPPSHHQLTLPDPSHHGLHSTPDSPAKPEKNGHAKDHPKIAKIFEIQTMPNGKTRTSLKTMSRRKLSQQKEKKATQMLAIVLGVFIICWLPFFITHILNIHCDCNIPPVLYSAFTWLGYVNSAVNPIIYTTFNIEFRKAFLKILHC
Sequence of 5-hydroxytryptamine receptor 2A (Homo sapiens) (P28223 whole entry, looked up): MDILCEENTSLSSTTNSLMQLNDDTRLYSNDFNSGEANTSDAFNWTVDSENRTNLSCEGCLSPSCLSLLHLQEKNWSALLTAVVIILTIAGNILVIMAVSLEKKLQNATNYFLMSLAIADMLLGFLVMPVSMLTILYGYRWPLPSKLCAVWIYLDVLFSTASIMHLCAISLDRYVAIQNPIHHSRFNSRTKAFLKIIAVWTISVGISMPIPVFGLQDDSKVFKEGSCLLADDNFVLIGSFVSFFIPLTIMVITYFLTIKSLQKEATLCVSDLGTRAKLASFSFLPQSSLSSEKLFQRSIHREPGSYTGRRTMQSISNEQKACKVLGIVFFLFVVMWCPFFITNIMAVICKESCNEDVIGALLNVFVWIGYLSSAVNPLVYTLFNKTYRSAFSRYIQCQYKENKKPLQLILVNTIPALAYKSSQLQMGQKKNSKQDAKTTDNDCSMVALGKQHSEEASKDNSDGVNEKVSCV
Sequence of Gonadotropin-releasing hormone receptor (Homo sapiens) (P30968 whole entry, looked up): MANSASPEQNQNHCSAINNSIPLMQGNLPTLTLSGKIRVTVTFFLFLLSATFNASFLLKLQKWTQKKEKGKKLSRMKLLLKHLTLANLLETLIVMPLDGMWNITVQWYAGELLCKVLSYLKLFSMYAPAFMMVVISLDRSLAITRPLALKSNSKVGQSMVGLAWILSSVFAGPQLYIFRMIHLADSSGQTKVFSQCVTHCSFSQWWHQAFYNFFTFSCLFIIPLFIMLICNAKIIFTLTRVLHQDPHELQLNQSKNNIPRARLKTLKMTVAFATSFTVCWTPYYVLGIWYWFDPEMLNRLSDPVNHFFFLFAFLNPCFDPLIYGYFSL
Sequence of Muscarinic acetylcholine receptor M1 (Homo sapiens) (P11229 whole entry, looked up): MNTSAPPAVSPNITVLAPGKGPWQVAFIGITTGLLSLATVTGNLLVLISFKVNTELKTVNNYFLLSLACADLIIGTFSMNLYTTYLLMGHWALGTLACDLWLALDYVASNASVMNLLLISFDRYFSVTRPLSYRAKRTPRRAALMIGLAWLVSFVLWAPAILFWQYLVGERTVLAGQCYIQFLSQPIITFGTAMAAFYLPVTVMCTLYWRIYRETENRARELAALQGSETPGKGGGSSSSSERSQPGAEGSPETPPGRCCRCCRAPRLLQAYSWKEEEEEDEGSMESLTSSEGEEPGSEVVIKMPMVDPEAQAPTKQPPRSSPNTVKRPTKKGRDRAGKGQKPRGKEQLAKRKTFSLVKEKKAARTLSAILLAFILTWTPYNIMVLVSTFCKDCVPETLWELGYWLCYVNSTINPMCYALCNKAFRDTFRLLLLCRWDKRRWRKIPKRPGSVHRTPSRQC
Sequence of KiSS-1 receptor (Homo sapiens) (Q969F8 whole entry, looked up): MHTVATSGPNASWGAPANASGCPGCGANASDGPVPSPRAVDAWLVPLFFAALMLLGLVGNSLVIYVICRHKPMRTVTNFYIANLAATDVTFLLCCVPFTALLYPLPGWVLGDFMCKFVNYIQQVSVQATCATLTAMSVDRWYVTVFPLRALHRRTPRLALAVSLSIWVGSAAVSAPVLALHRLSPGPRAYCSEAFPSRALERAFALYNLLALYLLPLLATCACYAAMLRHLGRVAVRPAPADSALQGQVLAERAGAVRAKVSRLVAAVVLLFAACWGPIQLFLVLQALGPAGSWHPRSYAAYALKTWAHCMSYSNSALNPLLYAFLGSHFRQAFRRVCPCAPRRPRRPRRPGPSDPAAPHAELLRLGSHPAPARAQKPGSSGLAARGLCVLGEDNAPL
Sequence of Beta-2 adrenergic receptor (Homo sapiens) (P07550 whole entry, looked up): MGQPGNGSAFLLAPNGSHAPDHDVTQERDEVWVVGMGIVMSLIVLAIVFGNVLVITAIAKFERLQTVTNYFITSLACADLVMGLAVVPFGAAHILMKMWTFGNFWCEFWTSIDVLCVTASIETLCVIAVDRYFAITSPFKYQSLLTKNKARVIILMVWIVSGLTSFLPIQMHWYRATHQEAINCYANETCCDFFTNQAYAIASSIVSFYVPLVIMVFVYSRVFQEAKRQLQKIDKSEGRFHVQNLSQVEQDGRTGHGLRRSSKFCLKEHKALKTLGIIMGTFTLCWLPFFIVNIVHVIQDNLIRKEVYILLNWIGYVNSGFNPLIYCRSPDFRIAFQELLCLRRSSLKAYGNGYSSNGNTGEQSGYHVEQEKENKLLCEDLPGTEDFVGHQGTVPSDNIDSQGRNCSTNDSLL

For `CCOC(=O)c1ccc(C2CCC(NC[C@H](O)COc3ccc(O)c(NS(C)(=O)=O)c3)CC2)cc1` (some centres undefined), the Potency is 56.4 µM (active) in [1], 8.69 µM (active) in experiment [12], 7.96 µM (active) in [14] and 0.0796 µM (active) in [15]. Besides, the Potency entry in experiment [2], in [3], in experiment [4], in [5], in experiment [6] and in [7] was “inactive” in each case. Also, the Potency result in experiment [8], in experiment [9], in [10], in [11], in experiment [13] and in experiment [16] was “inactive” throughout.

Consider `CCOB(OCC)OCC`, for which the Potency result in [1], in experiment [2], in experiment [3], in experiment [4], in [5] and in [6] was “inactive” each time. Also, the Potency entry in experiment [7], in experiment [9], in [17], in [10], in experiment [11] and in [13] was “inactive” in each case. In addition, the Potency result in experiment [18], in experiment [19], in experiment [14], in experiment [20] and in experiment [15] was “inactive” throughout.

As to `Cc1ccc([N+](=O)[O-])c(N)c1`, the Potency entry in [1], in [2], in experiment [3], in [4], in [5] and in [6] was “inactive” in each case. Also, the Potency result in experiment [8], in experiment [9], in experiment [17], in [10], in [11] and in experiment [12] was “inactive” in each case. For the same compound, the Potency result in experiment [13], in [18], in [19], in experiment [20], in experiment [15] and in experiment [16] was “inactive” throughout.

In the case of `CC(CC=O)c1ccccc1` (centres undefined), the Potency entry in [1], in experiment [2], in [3], in [4], in experiment [5] and in [6] was “inactive” in each case. Moreover, the Potency result in experiment [8], in experiment [9], in [17], in experiment [10], in experiment [11] and in experiment [12] was “inactive” each time. The Potency result in [13], in experiment [18], in experiment [19], in experiment [14], in experiment [20] and in experiment [15] was “inactive” throughout. Also, the Potency result in experiment [16] is “inactive”.

With `CC(C)(c1ccccc1)c1ccccc1`, the Potency result in experiment [1], in [2], in [3], in experiment [4], in experiment [5] and in experiment [6] was “inactive” throughout. For the same compound, the Potency result in experiment [7], in experiment [9], in experiment [17], in experiment [10], in [11] and in [13] was “inactive” each time. For the same compound, the Potency entry in experiment [18], in experiment [19], in experiment [14], in experiment [20] and in experiment [15] was “inactive” in each case.

With `O=C1NC(=O)C2CC=CCC12` (centres undefined), the Potency result in experiment [1], in experiment [2], in experiment [3], in [4], in [5] and in [6] was “inactive” in each case. The Potency result in experiment [8], in experiment [9], in [17], in [10], in [12] and in [18] was “inactive” each time. Further, the Potency entry in experiment [19], in [14], in experiment [15] and in [16] was “inactive” each time.

With `CO[C@@H]1[C@@H](OC)[C@H](C)[C@@](O)(CC(=O)O)O[C@H]1[C@H](C)[C@H]1O[C@@]2(CC[C@@](C)([C@H]3CC[C@@](C)([C@@H]4O[C@@H]([C@H]5O[C@](C)(O)[C@H](C)C[C@@H]5C)C[C@@H]4OC4C[C@H](OC)[C@@H](OC)[C@H](C)O4)O3)O2)C[C@H](O)[C@H]1C` (some centres undefined), in experiment [1], the Potency is 0.237 µM (active). The Potency entry in [2], in [3], in [4], in [5], in experiment [6] and in experiment [8] was “inactive” throughout. Besides, the Potency entry in experiment [18], in [14], in experiment [20], in [15] and in experiment [16] was “inactive” each time.

As to `O=C1CCc2ccc(OCCCCN3CCN(c4cccc(Cl)c4Cl)CC3)cc2N1`, the Potency in experiment [1] was 21.1 µM (active). Further, the Potency entry in experiment [2], in experiment [3], in [4], in experiment [5], in [6] and in experiment [8] was “inactive” throughout. For the same compound, the Potency entry in experiment [13] and in experiment [19] was “inactive” throughout.

These data come from PubChem BioAssay (Tox21).
